The text below walks through data of PubChem BioAssay.

The structures appear in SMILES notation. Calls of active or inactive are those of the source.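 How the source made its calls, unless noted: active means fluorescence slope after compound addition differing from the mean of all screened samples at 99.7% confidence, in either direction; inactive means the rest.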

Test [1] can be described thus: inhibitors of TNFa-induced NFkB p65 translocation, primary screen, imaging, HUVEC, MLSMR starter and 10KST1 sets (AID 438;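 active means inhibition above 20% together with a positive visual image hit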;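 further: compound added about 3h40 before a 20 min TNFalpha stimulation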;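 on inhibition: signal is the nuclear over cytoplasmic p65 intensity ratio per well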). To be noted: HUVEC TNFa-induced p65 nuclear translocation; cell count: measured here: nuclei count (cytotoxicity indicator), at 2.08 µM; inhibition: at 2 µM, stronger effect = higher value, 0% TNFa-plus-vehicle, 100% no-TNFa wells.
Test [2] in a line: reduction of polyQ htt aggregates in cells – imaging, exon1htt(103Q)mCFP cells, high-content imaging, primary screen (AID 483;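 active means visual image review flags a hit and inhibition of aggregation exceeds 20%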;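 further: compound exposure lasted 3 days before fixation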;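 on nuclei count: percent of the per-plate median nuclei count of sample wells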). To be noted: exon1htt(103Q)mCFP cell line, aggregate imaging, at 2 µM; inhibition of aggregation: stronger effect = higher value; nuclei count: measured here: cell count, toxicity.
Test [3] can be described thus: endothelial E-selectin expression blockers – imaging, HUVEC, immunofluorescence, MLSMR starter and 10KST1 sets, primary screen (AID 487;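 active means visually confirmed hit in the image check and inhibition above 20%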;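 on inhibition: signal is fraction of cell area covered by stained E-selectin grains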;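 on nuclei count: 100% = median nuclei count of all wells on the same plate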). The settings on record: HUVEC TNFalpha-induced E-selectin immunofluorescence imaging, at 2 µM; inhibition: stronger effect = higher value; nuclei count: measured here: cell number, toxicity.
In test [4] the target is Voltage-gated potassium channel subunit beta-2 (Rattus norvegicus) (UniProt P62483). The experiment in a line: inhibitors of rat Kvbeta2 reductase activity – biochemical, NADPH fluorescence, primary screen (AID 622;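 active means fluorescence slope higher than the sample average by over 3 SD, cut at about -0.22 in these data, passing the limit was not always enough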;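 further: slope of raw intensity against log time taken from 70 to 1610 s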). The settings on record: recombinant KvBeta, 4-cyanobenzaldehyde reduction, at 10 µM, stronger effect = higher value.
Chain of Voltage-gated potassium channel subunit beta-2 (Rattus norvegicus) (P62483 whole entry, looked up): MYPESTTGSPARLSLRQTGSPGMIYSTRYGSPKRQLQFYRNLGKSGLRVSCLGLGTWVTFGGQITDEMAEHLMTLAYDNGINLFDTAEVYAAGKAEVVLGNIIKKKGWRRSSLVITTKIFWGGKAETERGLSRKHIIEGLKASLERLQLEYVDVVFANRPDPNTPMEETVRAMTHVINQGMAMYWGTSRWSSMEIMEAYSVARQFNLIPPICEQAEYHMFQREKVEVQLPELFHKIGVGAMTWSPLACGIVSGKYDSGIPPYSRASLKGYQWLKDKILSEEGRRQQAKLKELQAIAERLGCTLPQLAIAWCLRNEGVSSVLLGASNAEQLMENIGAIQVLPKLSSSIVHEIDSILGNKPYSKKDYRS
Test [5] has the same target. Briefly: enhancers of rat Kvbeta2 NADPH turnover – biochemical, NADPH fluorescence, primary screen (AID 623;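 active means NADPH fluorescence slope more negative than the mean of all samples by about 3 SD, 99.7% confidence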;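 further: fluorescence intensity change per second fitted from 20 to 320 s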). The settings on record: Recombinant KvBeta, NADPH fluorescence decrease slope, 10 min; at 10 µM; stronger effect = lower value.
Test [6] addresses Alpha-2C adrenergic receptor (Homo sapiens) (UniProt P18825). Briefly: compounds altering alpha2C-coupled GIRK flux – cell-based, HEK293 alpha2C/GIRK1/2, thallium flux, primary screen (AID 624).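 Further: slope of fluorescence ratio to pre-addition baseline per second over 15 to 24 s.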 To be noted: thallium flux BTC fluorescence, at 10 µM, actives lie on both sides.
The nature of test [7]: blockers of RIG-like receptor reporter activation – cell-based, Sendai virus stimulus, luciferase, 10K MLSCN set, TLR/RLR signaling modifier project, primary screen (AID 602276;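 active means inhibition at or above 50% at 10 µM; inactive means inhibition below 50%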;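 further: firefly luciferase from ISG56 promoter only with Renilla not read in this screen; 0% = Sendai virus plus DMSO and 100% = medium plus DMSO without virus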). The settings on record: HEK293 RL24 IRF3 luciferase reporter, at 10 µM, stronger effect = higher value. In general terms: In a reporter assay the amount or activity of a reporter protein is the signal.
The nature of test [8]: TLR3 IRF3 reporter activation blockers – cell-based, poly I:C stimulus, luciferase, 10K MLSCN set, primary screen (AID 602277;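 active means inhibition of the reporter signal at or above 50%; inactive means inhibition below 50%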). To be noted: HEK293-TLR3 RL24 IRF3 luciferase reporter, at 10 µM, stronger effect = higher value.

Chain of Alpha-2C adrenergic receptor (Homo sapiens) (P18825 whole entry, looked up): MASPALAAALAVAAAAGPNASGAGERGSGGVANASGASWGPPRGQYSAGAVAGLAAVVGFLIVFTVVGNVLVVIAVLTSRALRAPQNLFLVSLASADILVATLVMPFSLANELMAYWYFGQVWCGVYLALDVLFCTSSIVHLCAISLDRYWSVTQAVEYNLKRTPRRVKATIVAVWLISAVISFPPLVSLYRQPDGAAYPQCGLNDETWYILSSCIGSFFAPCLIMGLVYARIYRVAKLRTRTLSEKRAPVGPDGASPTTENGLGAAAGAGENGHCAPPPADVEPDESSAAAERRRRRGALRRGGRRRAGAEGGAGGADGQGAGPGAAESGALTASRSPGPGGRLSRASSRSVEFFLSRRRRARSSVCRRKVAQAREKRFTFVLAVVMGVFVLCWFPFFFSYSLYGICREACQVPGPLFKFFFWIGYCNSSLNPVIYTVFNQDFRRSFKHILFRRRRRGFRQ

Regarding `COc1ccc(CNc2nc3nc(C)c(Cl)c(C)n3n2)cc1OC`, the cell count in test [1] was determined as 684. Also, the inhibition (commonly the change of the read-out against control, counted positive when it falls) in test [1] is -23.3% (inactive); in test [3], -4.1% (inactive); in test [7] it was 3.08% (inactive); in test [8] it was -10.6% (inactive). Also, the inhibition of aggregation in test [2] was -2.8% (inactive). Also, the nuclei count in test [2] was 110%; in test [3], 105%. For the same compound, the fluorescence slope in test [4] is -0.331 (inactive). For the same compound, in test [5], the NADPH fluorescence slope was -6e-05 (inactive). Moreover, in test [6], the slope is 0.00515 (inactive).
For the compound `COC(=O)c1c(NC(=O)CSc2nnnn2C)sc(C)c1C`, the cell count in test [1] came to 446. Besides, the inhibition in test [1] was -0.5% (inactive); in test [3] it was 30.9% (inactive); in test [7], -19% (inactive); in test [8] it was -14.9% (inactive). Moreover, in test [2], the inhibition of aggregation was -4.7% (inactive). The nuclei count came to 95.6% in test [2] and 101% in test [3]. In addition, the fluorescence slope in test [4] was -0.374 (inactive). The NADPH fluorescence slope in test [5] was -3.1e-05 (inactive). Besides, in test [6], the slope was 0.00478 (inactive).
Turning to `O=C(Cn1c(=O)oc2ccccc21)Nc1ccc(S(=O)(=O)N2CCCCC2)cc1`, in test [1], the cell count was determined as 392. Moreover, the inhibition was 0.3% (inactive) in test [1], -75.3% (inactive) in test [3], 7.3% (inactive) in test [7] and 14.4% (inactive) in test [8]. Moreover, the inhibition of aggregation in test [2] was -5.3% (inactive). The nuclei count in test [2] is 89.6%; in test [3], 126%. The fluorescence slope in test [4] is -0.504 (inactive). Besides, in test [5], the NADPH fluorescence slope was -2.7e-05 (inactive). Besides, the slope in test [6] is 0.00415 (inactive).
For `CCOC(=O)C(C)(C)Sc1nc2c(cnn2-c2ccc(Cl)cc2)c(=O)[nH]1`, the cell count in test [1] is 623. For the same compound, the inhibition is -5.2% (inactive) in test [1], -27.2% (inactive) in test [3], 9.09% (inactive) in test [7] and 16.7% (inactive) in test [8]. In addition, the inhibition of aggregation in test [2] is -10.2% (inactive). Further, the nuclei count stood at 119% in test [2] and 102% in test [3]. In addition, the fluorescence slope in test [4] was -0.59 (inactive). In addition, the NADPH fluorescence slope in test [5] is -5e-05 (inactive). Moreover, the slope in test [6] is 0.00733 (inactive).
On to `O=C(Cc1ccccc1)Nc1ccc(CN2CCOCC2)cc1`, for which the cell count in test [1] worked out at 451. Moreover, the inhibition was -5.4% (inactive) in test [1], -2.9% (inactive) in test [3], -34% (inactive) in test [7] and -71.3% (inactive) in test [8]. Also, in test [2], the inhibition of aggregation was -17.1% (inactive). The nuclei count was found to be 104% in test [2] and 107% in test [3]. Also, the fluorescence slope in test [4] is -0.418 (inactive). Also, the NADPH fluorescence slope in test [5] was -3.3e-05 (inactive). Besides, in test [6], the slope was 0.00462 (inactive).
In the case of `CCOc1cc(C(=O)NCc2nnc(SCC(=O)OC)n2C)cc(OCC)c1OCC`, the cell count in test [1] worked out at 291. Moreover, the inhibition in test [1] was 10% (inactive); in test [3], 1.2% (inactive); in test [7], 10.7% (inactive); in test [8] it was 16% (inactive). Also, in test [2], the inhibition of aggregation is 17% (inactive). Besides, the figures for the nuclei count in test [2] and in test [3] were 55.3% and 101%, respectively. Further, the fluorescence slope in test [4] was -0.337 (inactive). In test [5], the NADPH fluorescence slope was -1.2e-05 (inactive). Moreover, in test [6], the slope was 0.00327 (inactive).
For `CC(=O)Nc1cccc(Oc2nc(C)cc(C)c2C#N)c1`, in test [1], the cell count amounted to 950. Moreover, the inhibition in test [1] is 4% (inactive); in test [3], -87% (inactive); in test [7], 2.68% (inactive); in test [8] it was 22.3% (inactive). In addition, the inhibition of aggregation in test [2] was 0.6% (inactive). The nuclei count in test [2] was determined as 111%; in test [3], 124%. The fluorescence slope in test [4] is -0.553 (inactive). Further, the NADPH fluorescence slope in test [5] was -1.7e-05 (inactive). Moreover, the slope in test [6] was 0.00763 (inactive).
Regarding `Cc1cccc(-n2c(O)c(C=Nc3ccccc3N)c(=O)[nH]c2=O)c1`, the cell count in test [1] worked out at 444. The inhibition in test [1] was 6% (inactive); in test [3] it was -29.2% (inactive); in test [7], 13% (inactive); in test [8] it was 25.3% (inactive). Besides, the inhibition of aggregation in test [2] is -8.1% (inactive). The nuclei count in test [2] amounted to 101%; in test [3], 120%. For the same compound, the fluorescence slope in test [4] is -0.414 (inactive). The NADPH fluorescence slope in test [5] is -0.000142 (inactive). In addition, the slope in test [6] was 0.00576 (inactive).
Turning to `COc1cc(OC)c2c(c1)OC(c1ccc(OC)c(OC)c1)C(O)C2=O` (centres undefined), in test [1], the cell count was found to be 524. The inhibition in test [1] is 2.6% (inactive); in test [3], -60% (inactive); in test [7], 10.3% (inactive); in test [8] it was 3.76% (inactive). In addition, in test [2], the inhibition of aggregation is -8.9% (inactive). The nuclei count is 104% in test [2] and 115% in test [3]. The fluorescence slope in test [4] was -0.5 (inactive). The NADPH fluorescence slope in test [5] is -2.5e-05 (inactive). Further, the slope in test [6] is 0.00643 (inactive).
In the case of `COc1ccc(N2CCN(Cc3nc4ccccc4c(=O)[nH]3)CC2)cc1`, in test [1], the cell count is 683. For the same compound, the inhibition was -4.7% (inactive) in test [1], -72.3% (inactive) in test [3], 10.6% (inactive) in test [7] and -9.48% (inactive) in test [8]. For the same compound, the inhibition of aggregation in test [2] is -13.4% (inactive). Moreover, the nuclei count in test [2] came out at 119%; in test [3] it was 112%. For the same compound, the fluorescence slope in test [4] was -0.607 (inactive). Further, in test [5], the NADPH fluorescence slope was -3.1e-07 (inactive). The slope in test [6] was 0.00376 (inactive).
Consider `O=C(Nc1ccc(N2CCOCC2)c(Cl)c1)c1ccc(Br)o1`, for which, in test [1], the cell count was determined as 708. Also, the inhibition in test [1] was 8.2% (inactive); in test [3] it was -109% (inactive); in test [7], -54.1% (inactive); in test [8], -162% (inactive). In addition, the inhibition of aggregation in test [2] was 4.4% (inactive). The nuclei count in test [2] was determined as 103%; in test [3], 104%. Besides, the fluorescence slope in test [4] was -0.497 (inactive). Further, in test [5], the NADPH fluorescence slope is -0.000111 (inactive). The slope in test [6] was 0.00715 (inactive).
As for `Fc1ccc(-n2c(Cc3ccccc3)nnc2SCc2nc(-c3cccs3)no2)cc1`, in test [1], the cell count is 466. The inhibition in test [1] was 2.5% (inactive); in test [3], -52.5% (inactive); in test [7] it was -1.69% (inactive); in test [8], 1.22% (inactive). Further, in test [2], the inhibition of aggregation was 0.1% (inactive). Moreover, the nuclei count in test [2] came to 86.5%; in test [3], 108%. For the same compound, the fluorescence slope in test [4] is -0.63 (inactive). In addition, the NADPH fluorescence slope in test [5] was -4.2e-05 (inactive). In test [6], the slope was 0.00381 (inactive).
For the compound `Cc1cccc(NC(=O)CS(=O)(=O)c2cn(C)c3ccccc23)c1`, in test [1], the cell count came to 628. The inhibition in test [1] is 2.4% (inactive); in test [3], -12.5% (inactive); in test [7], 7.93% (inactive); in test [8], 22.7% (inactive). Also, in test [2], the inhibition of aggregation was 4.8% (inactive). The nuclei count in test [2] turned out to be 99.7%; in test [3], 103%. The fluorescence slope in test [4] was -0.521 (inactive). Also, the NADPH fluorescence slope in test [5] was 2.1e-06 (inactive). The slope in test [6] was 0.00711 (inactive).
For the compound `COc1ccc2cc(C#N)c(SCC(=O)N3CCCC3)nc2c1`, the cell count in test [1] was found to be 514. Also, the inhibition in test [1] was -2.1% (inactive); in test [3], -68.2% (inactive); in test [7], -0.637% (inactive); in test [8], -5.53% (inactive). Also, the inhibition of aggregation in test [2] was -17.8% (inactive). Moreover, the nuclei count in test [2] turned out to be 116%; in test [3] it was 150%. Moreover, the fluorescence slope in test [4] was -0.57 (inactive). Besides, in test [5], the NADPH fluorescence slope was -2.5e-05 (inactive). For the same compound, the slope in test [6] was 0.00554 (inactive).
